The results in this text go back to PubChem BioAssay (NCI).

Test systems include NCI-H23 lung; NCI-H226 lung; NCI-H322M lung; HOP-62 NSCLC; NCI-H460 lung; HOP-92 NSCLC; NCI-H522 lung; 786-0 renal; COLO 205 colon; A549/ATCC NSCLC.
Holding throughout (experiment): NCI-60 one-dose screen, 48 h (100 = growth as untreated, 0 = no growth, -100 = all killed)
Settings in all cases: 10 µM unless noted

About 83,000 compounds went through this panel and 20% of them were active in at least one assay; those are over-represented in the sample as a whole.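 Cell lines were cultured in 96-well plates, exposed to a single compound concentration, and assessed for percent growth 48 hours later.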 Values without a mark were called inactive. Calls of active or inactive are those of the source. The calls were made as follows: active = growth percent below 10; inactive = the rest.

Turning to `OC(c1cc(-c2ccccc2)nc2ccc(Cl)cc12)C1CCCCN1` (stereo unspecified), the growth is 66.9% with NCI-H23 lung; 71.3% in the experiment on NCI-H226 lung; 41.8% with NCI-H322M lung; 93.3% in the experiment on HOP-62 NSCLC; -16.8% (active) in the experiment on NCI-H460 lung; 6.52% (active) in the experiment on HOP-92 NSCLC. Moreover, the figures for the growth in the experiment with NCI-H522 lung, with 786-0 renal and in the experiment on COLO 205 colon were 59.7%, 66.8% and -60.9% (active), respectively.
In the case of `C=C1CCC2C3(C)COC(c4ccc(SC)cc4)OC3CCC2(C)C1C/C=C1/C(=O)OCC1O` (stereo unspecified), the growth in the experiment on NCI-H23 lung is 44.9%; with NCI-H226 lung, 48.7%; in the experiment on NCI-H322M lung it was 102%; in the experiment with HOP-62 NSCLC, 107%; in the experiment with NCI-H460 lung, 81.8%; with HOP-92 NSCLC, 81.7%. Besides, the growth with NCI-H522 lung is 73.3%; with 786-0 renal, 78.4%; with COLO 205 colon, 72.3%.
`Nc1ccc(N2CCOCC2)cc1`: the growth in the experiment on NCI-H23 lung is 86.1%; with NCI-H226 lung it was 102%; in the experiment with NCI-H322M lung, 91.2%; with HOP-62 NSCLC, 90.8%; with NCI-H460 lung, 104%; in the experiment with HOP-92 NSCLC, 114%. Also, the growth in the experiment with NCI-H522 lung is 94.1%; in the experiment on 786-0 renal, 92.2%; with COLO 205 colon it was 123%.
Consider `CSc1[nH]c2ncnc(N)c2c1C#N`, for which the growth with NCI-H23 lung was 91.4%; with NCI-H226 lung, 73.6%; in the experiment with NCI-H322M lung it was 82.9%; in the experiment on HOP-62 NSCLC it was 94.9%; with NCI-H460 lung, 99.6%; in the experiment with HOP-92 NSCLC, 118%. In addition, the growth is 82.6% in the experiment with NCI-H522 lung, 99.7% with 786-0 renal and 117% with COLO 205 colon.
For the compound `COc1ccc(-c2cc(-c3cccnc3)nc3sc4c(=O)n(-c5ccc(C)cc5)nnc4c23)cc1OC`, the growth in the experiment on NCI-H23 lung was 98%; with NCI-H226 lung, 93%; in the experiment on NCI-H322M lung, 97.6%; in the experiment with HOP-62 NSCLC it was 95.5%; with NCI-H460 lung, 100%; in the experiment with HOP-92 NSCLC, 74.4%. The growth in the experiment with NCI-H522 lung was 101%; in the experiment with COLO 205 colon, 102%.
For the compound `Cc1ccc2c(c1)n([O-])c1cc(Cl)ccc1[n+]2=O`, the growth in the experiment with NCI-H23 lung was 97%; in the experiment with NCI-H226 lung it was 104%; in the experiment on NCI-H322M lung it was 115%; with HOP-62 NSCLC it was 103%; in the experiment with NCI-H460 lung, 114%; with HOP-92 NSCLC, 81.9%. In addition, the growth in the experiment on NCI-H522 lung was 89.2%; in the experiment on 786-0 renal, 91.3%; with COLO 205 colon it was 108%.
Take `O=C1/C(=C/c2ccc(F)cc2)CN(C(=O)CCN2CCC(=NO)CC2)C/C1=C\c1ccc(F)cc1`: the growth is -26.5% (active) with NCI-H23 lung; 72.8% in the experiment on NCI-H226 lung; -11.8% (active) in the experiment with NCI-H322M lung; -37.7% (active) in the experiment on HOP-62 NSCLC; -5.42% (active) with HOP-92 NSCLC; -72.6% (active) in the experiment on NCI-H522 lung. Besides, the growth was 28.4% with A549/ATCC NSCLC, -44.7% (active) with 786-0 renal and -81.9% (active) in the experiment on COLO 205 colon.
With `CCCCCCCCCC(=O)Oc1ccc(/C(=C(/C)c2ccccc2)c2ccc(OCCN3CCCC3)cc2)cc1`, the growth in the experiment with NCI-H23 lung is 26.8%; in the experiment with NCI-H226 lung, 65.7%; in the experiment on NCI-H322M lung it was 32.8%; in the experiment with HOP-62 NSCLC, -1.82% (active); in the experiment on HOP-92 NSCLC, -19% (active); with NCI-H522 lung, -26.3% (active). In addition, the growth in the experiment with A549/ATCC NSCLC was 11.3%; in the experiment with 786-0 renal, -58.6% (active); in the experiment on COLO 205 colon, -57.1% (active).
`C=C1CCC2C3(C)COC(c4ccccc4Br)OC3CCC2(C)C1C/C=C1/C(=O)OCC1OC(C)=O` (stereo unspecified): the growth with NCI-H23 lung was -47.7% (active); with NCI-H226 lung it was -58.3% (active); with NCI-H322M lung, 21.7%; in the experiment on HOP-62 NSCLC, 11.5%; with HOP-92 NSCLC it was 1.59% (active); in the experiment with NCI-H522 lung, -52.7% (active). Also, the growth in the experiment with A549/ATCC NSCLC was 22.7%; with 786-0 renal, -72.8% (active); in the experiment on COLO 205 colon, -76.7% (active).
As for `O=C(CN1CCN(c2cc3c(cc2F)c(=O)c(C(=O)N/N=C/c2ccccc2)cn3C2CC2)CC1)N/N=C\c1ccccc1`, the growth with NCI-H23 lung was 94.5%; in the experiment on NCI-H226 lung, 81.3%; in the experiment with NCI-H322M lung, 85.4%; with HOP-62 NSCLC it was 109%; in the experiment on HOP-92 NSCLC, 76%; with NCI-H522 lung it was 76.5%. The growth with A549/ATCC NSCLC is 69.9%; in the experiment with 786-0 renal, 90.4%; in the experiment with COLO 205 colon it was 99.6%.
`CCCCCC(=O)N(CCCC)CCCC`: the growth with NCI-H23 lung is 107%; in the experiment on NCI-H226 lung, 99.7%; in the experiment on NCI-H322M lung, 89.4%; in the experiment with HOP-62 NSCLC, 104%; in the experiment with HOP-92 NSCLC, 91.7%; with NCI-H522 lung it was 97.6%. For the same compound, the growth with A549/ATCC NSCLC was 100%; in the experiment on 786-0 renal, 104%; in the experiment on COLO 205 colon, 125%.
In the case of `C=CCSc1nnc(-c2ccc(C(C)(C)C)cc2)n1-c1cccc(C(F)(F)F)c1`, the growth in the experiment with NCI-H23 lung was 35.4%; in the experiment on NCI-H226 lung it was 44.7%; in the experiment on NCI-H322M lung it was 77.7%; in the experiment with HOP-62 NSCLC, 67.3%; in the experiment with HOP-92 NSCLC, 28.9%; in the experiment on NCI-H522 lung, 37.3%. Moreover, the growth with A549/ATCC NSCLC was 21.2%; in the experiment with 786-0 renal, 30.4%; in the experiment on COLO 205 colon it was 41.1%.
As for `COc1ccc(-c2csc(NC(=O)CN3CCN(c4cc5c(cc4F)c(=O)c(C(=O)O)cn5C4CC4)CC3)n2)cc1`, the growth in the experiment on NCI-H23 lung is 9.73% (active); with NCI-H226 lung, 16%; in the experiment with NCI-H322M lung it was 17.1%; with HOP-62 NSCLC, 15.4%; in the experiment on HOP-92 NSCLC, -17.2% (active); in the experiment with NCI-H522 lung, -9.19% (active). For the same compound, the figures for the growth with A549/ATCC NSCLC, in the experiment with 786-0 renal and with COLO 205 colon were 9.1% (active), 24.4% and 12.6%, respectively.
